Cycloheximide cs: counter-screen hit for Shiga toxin inhibitors, cycloheximide | 300,000 compounds, 12% hits | AID 2314 | cell reporter, cycloheximide protein synthesis inhibition counterscreen | max response, %; in the data active = max response mostly above about 13%, no sharp cut-off; inactive = mostly below about 14%; also: read at 38.3 µM for the half of the compounds with a filed dose; 0% is about no effect
Shiga toxin inh: inhibitors of Shiga toxin in Vero cells; Vero cells, Shiga toxin protein synthesis inhibition reporter; 290,000 compounds, 9.2% hits; inhibition, % at 38.7 µM; in the data active = inhibition mostly above about 28%, no sharp cut-off; inactive = mostly below about 43%; also: 0% is about no effect
Pf growth 48h: P. falciparum growth inhibition at 48 hours (one generation); P. falciparum luciferase growth in erythrocytes, 48 h; Potency, µM (doses to about 28.7 µM), for inactives: top-dose activity change, negative = inhibition, actives largely listed as inhibitors; 310,000 compounds, 5.9% hits; also: potency is read from the fitted curve at half-maximal effect; % is scaled to controls: 0 for no effect and ±100 for the full control effect
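Firefly luciferase activity from engineered P. falciparum reports growth; inhibitors lower the luminescent signal. Cultures contained 2% hematocrit erythrocytes at 0.1% final parasitemia.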
Pf growth 96h: P. falciparum growth inhibition at 96 hours. P. falciparum luciferase reporter growth, 96 h. Potency, µM (top dose mostly 28.7 µM), inactives show at the top dose activity change, negative = inhibition, actives largely listed as inhibitors. 320,000 compounds, 6.9% hits. AID 504834; also: potency is read from the fitted curve at half-maximal effect; % is scaled to controls: 0 for no effect and ±100 for the full control effect
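Infected RBCs, 2% Hct / 0.05% parasitemia final; luciferase-reporter P. falciparum; cpd 96 h, 37 C, 5% CO2; luciferase detection reagent; luminescence.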
* marks the source's active call; other numbers are inactive results; ? = inconclusive; . = not tested or not shown. Sampled rows, rich in hits. Any-hit rate of the full collection: about 21%. Unless noted, calls follow the shape of the dose curve; as a rule, active = well fitted inhibition curve with a large enough effect; inconclusive = small, poorly fitted or top-dose-only effect, or another doubt; inactive = no such curve, though single readings can be large or run the other way.

SMILES	Cycloheximide cs	Shiga toxin inh	Pf growth 48h	Pf growth 96h
CC(C)N1CCc2c(sc(NC(=O)c3nc4ccccc4s3)c2C(N)=O)C1	18	47	-18%	56%
Cc1ccccc1-c1nc2cc(Cl)ccc2c(=O)o1	7	2	18%	25%
CN(C)S(=O)(=O)c1cccc(NC(=O)COC(=O)c2cc3ccccc3oc2=O)c1	51*	134*	-7%	32%
Cc1cccc(Oc2coc3cc(O)ccc3c2=O)c1	31*	49*	60%	21%
CCN(c1ccccc1C(=O)O)S(=O)(=O)c1cccc2nsnc12	-1	-3	27%	5%
COc1ccc(C(=O)C[n+]2cccc(C)c2)cc1	8	35	-12%	-25%
Cc1cc(C(=O)Nc2cccc3ccccc23)c(C)o1	25*	30	4%	?
Cc1ccc(NC2CCCN(C(=O)CCn3nccc3C)C2)cc1C (stereo not drawn)	13	33	-22%	13%
Cc1c(C)c2c(OCC(=O)NCc3ccco3)cc3c(c2oc1=O)CCC(C)(C)O3	1	-2	27%	-21%
c1ccc2sc(NCC3CCCO3)nc2c1 (stereo not drawn)	38*	134*	213%	388%
CCOC(=O)c1c(C)nn(-c2ccc(NC(=O)c3c(C)noc3C)cc2)c1C	-4	-10	-6%	-6%
CCOC(=O)c1cn2ccc(C)cc2n1	29*	77*	53%	23%
CC(=O)c1cccc(NC(=O)/C(=C\c2ccco2)NC(=O)c2cccs2)c1	13*	29*	18%	?
CCOc1ccccc1C(=O)Nc1nnc(Cc2ccc(OC)c(OC)c2)s1	-2	.	-15%	41%
O=C(Nc1ccc2c(c1)CCC2)c1c(F)cccc1Cl	54*	112*	370%	459%
O=C(NCCc1ccc2c(c1)OCCO2)c1ccccc1F	70*	91*	112%	104%
N#C/C(=C/c1cn(-c2ccccc2)nc1-c1cccc(OCc2ccccc2)c1)C(=O)NCCCn1ccnc1	-2	2	4.7µM*	2.1µM*
Cc1c(NC(=O)c2cccs2)cccc1NC(=O)c1cccs1	-2	2	30%	-21%
O=C(C1CCCN(c2ncnc3c2nc2n3CCCCC2)C1)N1CCN(c2ccccc2F)CC1 (stereo not drawn)	4	7	?	10%
CCc1nnc(NS(=O)(=O)c2ccc(N/C=C\C(=O)c3cccc4ccccc34)cc2)s1	1	-7	-29%	9.3µM*
COc1ccc(C(=O)C[n+]2cccc(C(N)=O)c2)cc1	-3	2	12%	?
O=C(Nc1ccc(Cl)cn1)c1ccc(Oc2ccccc2)cc1	34*	32*	90%	?
O=C(Nc1cc(Cl)ccc1N1CCOCC1)C1=COCCO1	.	.	3%	-6%
Cc1ccc(NC(=O)CNc2ccc(OC(C)C)cc2)c(C)c1	-1	19	?	13µM*
CCOC(=O)N1CCN(C(=O)CCn2c(=O)[nH]c3ccsc3c2=O)CC1	-6	10	2%	?
SMILES	Cycloheximide cs	Shiga toxin inh	Pf growth 48h	Pf growth 96h
CNC(=O)c1c(NC(=O)C2=COCCO2)sc2c1CCCC2	24	34	11%	13µM*
O=C(Nc1cc([N+](=O)[O-])ccc1F)c1ccc2ccccc2c1	5	4	53%	?
Cc1occc1-c1nnc(SCC(N)=O)o1	14	35	22%	?
CC(=O)c1ccc(NC(=S)NC(C)c2ccc(Cl)cc2Cl)cc1 (stereo not drawn)	-3	-4	2.3µM*	?
O=C(Nc1ccccc1N1CCCC1)C1CCCO1 (stereo not drawn)	.	.	5%	25%
Cc1cccc(-n2ncc3c(NCCCn4ccnc4)ncnc32)c1	62*	74*	?	?
O=C(CN1C(=O)NC2(CCOc3ccccc32)C1=O)NCC(F)(F)F (stereo not drawn)	-1	-11	17%	30%
COCc1c(C(=O)N2CCc3ccccc32)oc2ccccc12	14	70*	-1%	-5%
C/C(CC(=O)Nc1cccc(F)c1)=N\NC(=O)c1ccncc1	10	28	6%	98%
c1ccc(-n2nc3c(ccc4cnnc43)[nH]2)cc1	43*	83*	52%	-8%
O=C(Nc1nc(-c2ccccc2)cs1)c1ccccc1F	41*	62*	52%	13µM*
CC(=O)Nc1ccc(NC(=O)COC(=O)c2ccco2)cc1	11	13	2%	11%
Cc1ccc(Nc2nc3ccccc3c(=O)s2)cc1	-3	26	9%	?
CCC(=O)Nc1cccc(-c2nc3ccccc3c(=O)o2)c1	-5	-22	-2%	-10%
CCN(C(=O)COC(=O)/C=C/c1c(C)nn(Cc2ccc(C)cc2)c1C)C1CCS(=O)(=O)C1 (stereo not drawn)	-1	-8	3%	-30%
O=c1oc2ccccc2cc1-c1nc(-c2ccccc2)no1	36*	107*	35%	71%
COc1ccccc1NC(=O)c1csc2c1CCCC2	8	30	-1%	36%
Cc1ccc(OCc2cn3cccnc3n2)cc1	55*	104*	92%	205%
N/C(=N\OC(=O)c1ccccc1)c1ccn[nH]1	25*	49*	176%	179%
COc1ccc(N2C(N)=NC(N)=NC23CCCC3)cc1	-3	-14	0.93µM*	102%
CCCCOc1ccccc1C1C(C(=O)OC)=C(C)N(C)C(C)=C1C(=O)OC	-1	14	13µM*	24%
C=CCOc1cccc(CNc2cccc(C(=O)O)c2)c1	29*	104*	92%	51%
COCCN1CCN(C(=O)c2cc(COc3ccc(Cl)cc3OC)on2)CC1	58*	94*	9%	19%
Cc1ccc(NC(=O)c2ccc(Cl)c(NC(=O)c3cccs3)c2)cc1	53*	45	8%	?
COC(=O)c1cc(S(=O)(=O)NCC2CCN(CCc3ccc(OC)cc3)CC2)cn1C	-5	3	0%	-18%
COc1ccc(N2C(=O)CC(N3CCN(c4ccc(Cl)cc4)CC3)C2=O)cc1 (stereo not drawn)	1	.	17%	0%
CC(=O)Nc1c(-c2ccccc2)nc2ncccn12	-4	-11	.	-12%
CC(/C=N/NC(=O)Cc1cccn1C)=C\c1ccccc1	20*	74*	54%	-10%
Cc1cc(C(=O)NCC(C)(C)N2CCOCC2)c(C)o1	.	.	-5%	37%

Source: PubChem
